Screens as filed in PubChem BioAssay.
The list is not random: actives were taken first. Their share in the collection is about 15%.
DT40 TDP1 no CPT: qHTS for Inhibitors of human tyrosyl-DNA phosphodiesterase 1 (TDP1): qHTS in cells in absence of CPT; DT40 Tdp1-/- hTDP1 cells, no CPT, ATP luminescence, 48 h; Potency, µM (titrated, usually from 46.2 µM), actives largely listed as inhibitors; hit rate 15% among 420,000; further: nearly all actives have a fitted effect of over 55% in size
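Luminescent ATP content (CellTiter-Glo) served as the growth readout. Knockout chicken DT40 cells expressing human TDP1 were exposed to compounds without camptothecin for a minimum 48 hr at 37 °C.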
DT40 TDP1 CPT: qHTS for Inhibitors of human tyrosyl-DNA phosphodiesterase 1 (TDP1): qHTS in cells in presence of CPT. chicken DT40 Tdp1-/-;hTDP1 cells + 20 nM CPT, ATP luminescence, 48 h. Potency, µM (top dose mostly 46.2 µM), most hits filed as inhibitors. hit rate 12% among 420,000. AID 686979, 2013; further: nearly all actives have a fitted effect of over 55% in size
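Cell growth measured by CellTiter-Glo luminescence after a minimum 48 h, 37 C compound exposure with 20 nM CPT in Tdp1-knockout DT40 cells stably expressing hTDP1, seeded 400/well; qHTS titration format.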
ALOX12 inh: Primary qHTS assay for inhibitors of human arachidonate 12S-lipoxygenase (ALOX12): Round 2. Polyunsaturated fatty acid lipoxygenase ALOX12 (Homo sapiens), P18054. purified 12hLO, xylenol orange hydroperoxide absorbance. Potency, µM (doses to about 108 µM), most hits filed as inhibitors. hit rate 1.1% among 580,000. AID 1671190, 2021
Target sequence (P18054 whole entry, looked up): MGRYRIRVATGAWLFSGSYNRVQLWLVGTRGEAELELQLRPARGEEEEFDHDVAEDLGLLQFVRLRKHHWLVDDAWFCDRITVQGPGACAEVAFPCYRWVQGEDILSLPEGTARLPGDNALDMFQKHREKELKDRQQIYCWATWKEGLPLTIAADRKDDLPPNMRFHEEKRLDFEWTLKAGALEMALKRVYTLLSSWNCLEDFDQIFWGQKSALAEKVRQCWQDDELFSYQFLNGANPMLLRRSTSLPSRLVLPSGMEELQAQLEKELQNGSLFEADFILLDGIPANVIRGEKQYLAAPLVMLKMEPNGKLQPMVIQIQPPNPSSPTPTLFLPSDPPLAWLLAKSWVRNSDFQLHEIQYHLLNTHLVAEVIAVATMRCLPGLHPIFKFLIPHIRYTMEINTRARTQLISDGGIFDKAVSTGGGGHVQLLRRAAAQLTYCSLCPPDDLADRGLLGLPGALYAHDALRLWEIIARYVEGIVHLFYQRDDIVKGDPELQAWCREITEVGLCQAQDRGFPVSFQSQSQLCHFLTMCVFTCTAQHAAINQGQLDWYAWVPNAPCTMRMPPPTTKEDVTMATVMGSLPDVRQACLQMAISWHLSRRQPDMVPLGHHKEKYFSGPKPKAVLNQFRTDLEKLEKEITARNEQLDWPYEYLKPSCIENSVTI
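Hydroperoxide product was detected by ferrous iron/xylenol orange as the 573 to 405 nm absorbance ratio. Arachidonic acid at 40 uM (final) was turned over for 30 min at room temperature by 150 nM human 12hLO, pH 7.0 Hepes buffer, after 15 min compound preincubation.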
RORg inh: qHTS for inhibitors of ROR gamma transcriptional activity | Drosophila S2 Gal4-RORgamma UAS-luciferase reporter, 20 h | Nuclear receptor ROR-gamma (Mus musculus), P51450 | Potency, µM (titrated, usually from 53.6 µM), actives largely listed as inhibitors | AID 2551, 2010 | hit rate 5.4% among 310,000; further: nearly all actives have a fitted effect of over 60% in size
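Luciferase reporter read in Schneider cells carrying Gal4-RORγ (mouse) and UAS-Photinus luciferase; cells given compound 1 h before 700 uM copper sulfate induction, then incubated 20 h at ambient temperature.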
ELG1 repair inh: qHTS screen for small molecules that inhibit ELG1-dependent DNA repair in human embryonic kidney (HEK293T) cells expressing luciferase-tagged ELG1; HEK293T ELG1-luciferase reporter, luminescence, 16 h; DNA damage induced by 5-fluorouridine; AID 504467, 2011; Potency, µM (doses to about 46.1 µM), most hits filed as inhibitors; hit rate 2.3% among 330,000; further: nearly all actives have a fitted effect of over 55% in size
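Step one: seed 2,000 cells per well. Step two: pin-transfer compound or DMSO alongside 5-fluorouridine. Step three: incubate 16 hr, 37 °C, 5% CO2. Step four: add ONE-Glo, wait 30 min, read luminescence.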
VP16 counter: VP16 counterscreen qHTS for inhibitors of ROR gamma transcriptional activity; Potency, µM (series often up to 53.6 µM), usual class: inhibitors; hit rate 3.5% among 310,000; AID 2546, 2010; Drosophila S2 Gal4-VP16 UAS-luciferase, luminescence, 20 h;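 further: Gal4-VP16 expression switched on by copper sulfate through the metallothionein promoter; nearly all actives have a fitted effect of over 50% in size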
A number is an active result; . = inactive; ? = inconclusive; / = no result given; ! = a repeat was not active; [ ] = another dose, or the depositor's remark. The call rests on the fitted dose curve; in most records, active means well fitted curve in the direction sought with a large enough effect; inconclusive means small, poorly fitted or top-dose-only effect, or another doubt; inactive means no such curve, though single readings can be large; an effect the other way counts as inactive or inconclusive.

SMILES	DT40 TDP1 no CPT	DT40 TDP1 CPT	ALOX12 inh	RORg inh	ELG1 repair inh	VP16 counter
COC(=O)c1ccc(NC(=S)NC2CCCCC2)cc1	.	.	.	7.1µM	?	?
Cc1ccc(-c2ccc3nnc(CNC(=O)C4CC4)n3n2)cc1	/	/	.	/	/	/
Cc1cc(=O)[nH]c2c(N=Nc3ccc(O)cc3)c(N)nn12	?	?	.	?	?	?
CCOc1cccc2sc(N(CCN(C)C)C(=O)CCS(=O)(=O)c3ccccc3)nc12	.	?	.	/	/	/
O=C(CCc1ncc(-c2ccccc2F)o1)N1CCN(S(=O)(=O)c2ccccc2Cl)CC1	/	/	.	/	/	/
CCOC(=O)C1=CCC(c2cccc(Cl)c2)N(S(=O)(=O)c2ccc(C)cc2)C1 (stereo not drawn)	12µM	15µM	.	/	/	/
CN1CCN(c2ccc(NC(=S)NC(=O)/C=C/c3ccco3)cc2)CC1	21µM	?	?	11µM	?	11µM
N#Cc1c(Cl)nc2c(c1C#N)CCCC2	18.4µM	.	?	.	.	.
CC(C)CCNC(=O)NC(=O)CCl	/	/	28µM	/	/	/
CSCCC(NS(=O)(=O)c1ccc(Cl)cc1)C(=O)OCC(=O)c1c(C)[nH]c2ccccc12 (stereo not drawn)	15µM	?	?	?	?	16µM
CCOc1ccc(/C=C/C2=Cc3c(sc(NC(=O)CSc4n[nH]c(N)n4)c3C#N)C(C)(C)C2)cc1	15µM	13µM	?	.	?	.
CCCN(CC1CC1)C(=S)NC(=O)c1cc(Br)ccc1Cl	16µM	?	?	/	.	/
COc1ccc(OC)c(NC(=O)COC(=O)c2ccc(C)s2)c1	/	/	.	/	/	/
CO[C@H]1[C@H](NC(=O)Cn2nc(C)c(C)c2C)c2ccccc2C12CCNCC2	/	/	.	/	/	/
CCc1ccc(N2CC(C(=O)N3CCN(c4ccccn4)CC3)CC2=O)cc1 (stereo not drawn)	?	?	.	/	.	/
CCN(CC)CCNC(=O)C(=O)Nc1ccc2cc[nH]c2c1	/	/	.	/	/	/
Cc1cnc(CCNS(=O)(=O)c2cn(C)cn2)n1C1CC1	/	/	.	/	/	/
O=C(Nc1ccccc1)c1cc(S(=O)(=O)N2CCCCC2)ccc1N1CCOCC1	.	.	.	/	.	/
CCOC(=O)c1sc(N2C(=O)C(O)=C(C(=O)c3ccco3)C2c2ccco2)nc1C (stereo not drawn)	?	?	?	.	.	.
COc1ccc(NS(=O)(=O)c2ccc(I)cc2)cc1N1CCN(C)CC1	30µM	27µM	.	.	/	.
CCn1cc(C(C)NC(=O)COc2ccc(Cl)cc2C)c(C)n1 (stereo not drawn)	21µM	?	.	.	?	.
CC(=O)Nc1ccc(NC(=O)C2CCN(c3ccc4nnc(C(C)C)n4n3)CC2)cc1	/	/	.	/	/	/
Cc1ccccc1C(=O)Nc1nnc(SC(C)C)s1	.	.	.	2.5µM	?	.
Cn1nc(C(=O)NCCc2cccs2)c2ccccc2c1=O	/	/	.	/	/	/
CCCCNC(=S)NC1CCC(NC(=S)NCCCC)CC1 (stereo not drawn)	/	/	.	/	/	/
SMILES	DT40 TDP1 no CPT	DT40 TDP1 CPT	ALOX12 inh	RORg inh	ELG1 repair inh	VP16 counter
CNC(=O)c1cccc(NC(=O)Cc2nc(-c3ccccc3)oc2C)c1	/	/	.	/	/	/
Clc1ccc2[nH]c3c(c2c1)CCc1cn[nH]c1-3	18.4µM	?	.	.	?	.
COc1ccc(/C=C/C(=O)Nc2ccccc2C(=O)O)cc1	.	?	.	7.9µM	?	10µM
O=C(Nc1c(C(=O)N2CCN(c3ccccn3)CC2)oc2ccccc12)c1ccc([N+](=O)[O-])cc1	?	23µM	.	.	.	.
Cc1ccc(CNC(=S)Nc2cc(C)ccc2OC(F)F)cc1	?	.	?	4.5µM	.	?
O=C(Nc1ccncc1)c1ccc(Cl)c(S(=O)(=O)N2CCc3ccccc32)c1	7.3µM	9.2µM	.	/	?	/
NC(=NCCCCCCN=C(N)/N=C(\N)Nc1ccc(Cl)cc1)/N=C(\N)Nc1ccc(Cl)cc1	13µM!	16µM!	32µM!	?	.	16µM!
CC(C)(C)OC(=O)N[C@@H](Cc1c[nH]c2ccccc12)C(=O)O	/	/	/	.	/	.
O=C(c1cc(-c2ccc(Br)cc2)n[nH]1)N1CCN(C(=O)c2ccccc2Br)CC1	?	?	.	.	?	.
COC(=O)N1C(=O)[C@](c2ccsc2)(C(C)C)N1C(=O)OC	?	15µM	.	.	?	.
COc1ccc(CC(=O)Nc2cccc(C)n2)cc1OC	?	.	.	?	.	.
CCN(CC)S(=O)(=O)c1cccc(C(=O)OCC(=O)C23CC4CC(CC(C4)C2)C3)c1	23µM	?	.	.	?	.
CC(C(=O)N1CCCCC1)N1CCN(S(=O)(=O)c2ccc(Cl)cc2)CC1 (stereo not drawn)	.	.	1µM	/	.	/
O=C(NCC1CC1)[C@]1(C(F)(F)F)C[C@H](CCC2CCCCC2)CCCO1	23µM	?	?	.	/	.
CCc1ccc(NC(=O)C2CCN(S(=O)(=O)c3c(C)noc3/C=C/c3cccs3)CC2)cc1	18.4µM	?	.	/	/	/
COc1ccc(COc2ccc(C#N)cc2OC)cc1F	/	/	.	/	/	/
COC(=O)C(C)N1C(=O)S/C(=C/c2cc(C)n(-c3ccccn3)c2C)C1=O (stereo not drawn)	16µM	?	?	.	?	?
COc1cc(/C=C2\SC(=S)N(NC(=O)c3ccc(O)cc3)C2=O)ccc1O	.	.	.	11µM	?	?
O=C(Cn1cncn1)NCc1ccc(Cl)cc1	.	.	.	.	.	?
O=c1cc2nc(-c3ccccc3)nc(SCc3cccc(Br)c3)n2[nH]1	9.2µM	?	.	/	/	/
COc1ccc(Nc2nc3ccccc3nc2NS(=O)(=O)c2cc(C)ccc2C)cc1	/	/	.	/	/	/
O=C(Nc1ccccc1)NC1CCN(c2nc3ncccc3o2)CC1	/	/	.	/	/	/
Cc1c(NC(=O)C(C)OC(=O)c2ccc(F)cc2)c(=O)n(-c2ccccc2)n1C (stereo not drawn)	/	/	.	/	/	/
CC1CCCCN1c1nc(-c2ccncc2)nc2ccccc12 (stereo not drawn)	18.4µM	?	?	11.2µM	.	.
